Our source for the outcome and activity change, negative = cytotoxic values is PubChem BioAssay (Tox21).

Results filed as inconclusive are left out. Values without a mark were called inactive. Active and inactive are the calls of the source. Calls follow the shape of the dose curve; as a rule, active = well fitted cell-killing curve with a large enough effect in the repeat runs; inconclusive = weak or mixed curves; inactive = flat fitted curve, though single readings scatter.
% is scaled to controls: 0 for no effect and ±100 for the full control effect.

The nature of this assay: qHTS RealTime-Glo MT Cell Viability Assay in HepG2 cells - 32 hour (AID 1224877). Also: nearly all actives have a fitted effect of over 55% in size. As to conditions: RealTime-Glo luminescence; series mostly up to 76.8 µM. In a few lines:
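qHTS, HepG2, 600 cells/well, RealTime-Glo (NanoLuc + prosubstrate) added with cells; 5 h preincubation; DMSO compound addition; 37 C; luminescence at 0/8/16/24/32/40 h.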
On the technique in general: In qHTS, concentration-response curves come from the screen itself.
With `OCCCCC(O)CO` (stereo not given), the outcome was inactive. Still for that read-out and setting: as for `Cc1cccc2nccnc12`, the entry is “inactive”; as for `CN(C)C(=O)CNC(=O)Cc1ccccc1`, “inactive”.

Take `CN(CCOc1ccc(NS(C)(=O)=O)cc1)CCc1ccc(NS(C)(=O)=O)cc1`: the call was inactive. The same measure, in the same setting: with `C=CC(OCC)OCC` the entry was “inactive”; with `CCCCCCCCSCC`, “inactive”; with `Cc1[nH]cnc1-c1ccc(Cl)cc1`, “inactive”. Regarding `c1ccc2c(c1)ccc1c3ccccc3ccc21`, the result was inactive.

Regarding `NS(=O)(=O)c1cc2c(cc1Cl)CN(C1CCCCC1)C2=O`, the result was inactive.

Take `Oc1cn2c(n1)Nc1ccc(Cl)c(Cl)c1C2`: the activity change, negative = cytotoxic was -1.97% [at 15.8 µM]. Regarding `CCOC(=O)c1ncn2c1CN(C)C(=O)c1cc(F)ccc1-2`, the outcome was inactive. Same read-out and setting: as for `CN1C(C)(C)CCCC1(C)C`, the entry is “inactive”; as for `CC(C)(C)c1cc(CCC(=O)NN)cc(C(C)(C)C)c1O`, “inactive”.

`C[Si](C)=O`: the activity change, negative = cytotoxic is 0.305% [at 6.97 µM]. For `CCc1ccc(C=O)cc1`, the call was inactive. Still for that read-out and setting: as for `CC(=O)OC(C)OC(=O)C(C)c1ccc(-c2ccccc2)c(F)c1` (stereo not given), the entry is “inactive”; as for `COP(=O)(OC)OC(c1ccc(Cl)cc1)P(=O)(OC)OC` (stereo not given), “inactive”.

In the case of `CCOCCOCCOCC`, the compound was classed as inactive. Still for that read-out and setting: as for `CC1=C(C(=O)O)N2C(=O)[C@@H](NC(=O)[C@H](N)c3ccc(O)cc3)[C@H]2SC1`, the entry is “inactive”; as for `COc1ccc2c(c1OC)C(=O)O[C@@H]2[C@H]1c2c(cc3c(c2OC)OCO3)CCN1C`, “inactive”. The same measure, in the same setting: as for `CC(C)CC(=O)O`, the entry is “inactive”; as for `CC(COC(C)(C)C)OCCCO` (stereo not given), “inactive”; as for `CC(C)CCCCOC(=O)c1ccccc1C(=O)OCCCCC(C)C`, “inactive”. The same measure, in the same setting: as for `CC(CO)c1ccccc1` (stereo not given), the entry is “inactive”. On to `CC(=O)NCc1c(I)c(NC(C)=O)c(I)c(C(=O)O)c1I`, for which the result was inactive.
